Here are results for eleven compounds from PubChem BioAssay (NCI).

This is part of a sample that, as a whole, favours compounds with a hit. Of some 79,000 tested, about 15% had one in any assay. A number with no mark means an inactive call. The source made the active and inactive calls. Rule as the data show it: active = growth inhibition above about 70%; inactive = the rest.

Test [1] can be described thus: NCI Yeast Anticancer Drug Screen. Data for the rad50 strain (AID 155).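 Also: 0% = growth of vehicle-only cultures of the same strain.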 The note with it: S. cerevisiae rad50 strain growth inhibition, active compounds read high. In short, it runs like this: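 Readout: growth inhibition relative to vehicle-treated cultures. Compound exposure was carried out in a genetically defined yeast strain deficient in DNA damage repair.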
The nature of test [2]: NCI Yeast Anticancer Drug Screen. Data for the mec2-1 strain (AID 157). The conditions noted are these: S. cerevisiae mec2-1 strain, active compounds read high. In short, it runs like this:
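Yeast mec2-1 mutant treated with compound. Readout: growth inhibition vs vehicle controls.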

Test [3] is described as follows: NCI Yeast Anticancer Drug Screen. Data for the sgs1 mgt1 strain (AID 161).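 Also: 0% = growth of cultures given vehicle only.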 The note with it: S. cerevisiae sgs1 mgt1 strain, active compounds read high. In short, it runs like this: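 Mutant yeast exposed to compound; growth scored against vehicle-only wells.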
Test [4] is described as follows: NCI Yeast Anticancer Drug Screen. Data for the cln2 rad14 strain (AID 165).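 Also: 0% = growth equal to vehicle treated cultures.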 The note with it: S. cerevisiae cln2 rad14 strain, active compounds read high. In short, it runs like this: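 cln2 rad14 yeast strain; compound exposure; growth inhibition read vs vehicle controls.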
The nature of test [5]: NCI Yeast Anticancer Drug Screen. Data for the bub3 strain (AID 167). The note with it: S. cerevisiae bub3 mutant strain, active compounds read high. In short, it runs like this: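 Readout: yeast growth inhibition, expressed relative to vehicle-only wells. The test organism is a mutant strain from a panel with lesions in DNA repair or checkpoint genes.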
Test [6] is described as follows: NCI Yeast Anticancer Drug Screen. Data for the mlh1 rad18 strain (AID 175). The note with it: S. cerevisiae mlh1 rad18 strain growth inhibition, active compounds read high. In short, it runs like this: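 Yeast w/ defined DNA-repair lesions; compound exposure; growth vs vehicle controls → % inhibition.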
The mark [7] stands for this setting: at 5.0 µM (retest, dose inferred, filed as 0.5).
Setting [8] is: at 50.0 µM (retest, dose inferred, filed as 5.0).

With `COc1cc(O)c2c(c1)C(O)C(O)CC1OC1C(=O)/C=C/CC(C)OC2=O` (stereo not given), the growth inhibition in test [1] (setting [7]) was 80% (active); in test [1] (setting [8]), 98% (active); in test [1] (at 50.0 µM), 91.5% (active); in test [2] (setting [7]) it was 59%; in test [2] (setting [8]) it was 99% (active); in test [2] (at 50.0 µM), 93.3% (active). Besides, the growth inhibition in test [3] (setting [7]) was 64%; in test [3] (setting [8]) it was 99% (active); in test [3] (at 50.0 µM), 93.1% (active); in test [4] (setting [7]), 61%; in test [4] (setting [8]) it was 99% (active); in test [4] (at 50.0 µM), 92.2% (active). The growth inhibition in test [5] (setting [7]) is 79% (active); in test [5] (setting [8]), 99% (active); in test [5] (at 50.0 µM), 92% (active).
As to `c1cc2c3c(c1)[I+]c1cccc(c1-3)[I+]2`, the growth inhibition in test [1] (setting [7]) is 51%; in test [1] (setting [8]), 67%; in test [1] (at 50.0 µM) it was 69.8%; in test [2] (setting [7]), 34%; in test [2] (setting [8]), 58%; in test [2] (at 50.0 µM), 27.1%. Further, the growth inhibition in test [3] (setting [7]) was 53%; in test [3] (setting [8]), 80% (active); in test [3] (at 50.0 µM), 65.9%; in test [4] (setting [7]), 24%; in test [4] (setting [8]) it was 40%; in test [4] (at 50.0 µM), 45%. Moreover, the growth inhibition was 39% in test [5] (setting [7]), 31% in test [5] (setting [8]) and 36.3% in test [5] (at 50.0 µM).
In the case of `Cc1cc(SCc2ccccc2)cc(C)[o+]1`, the growth inhibition in test [1] (setting [7]) is -1%; in test [1] (setting [8]) it was 92% (active); in test [1] (at 50.0 µM) it was 17.4%; in test [2] (setting [7]) it was 18%; in test [2] (setting [8]), 99% (active); in test [2] (at 50.0 µM) it was 44.4%. The growth inhibition in test [3] (setting [7]) was -20%; in test [3] (setting [8]) it was 88% (active); in test [3] (at 50.0 µM), 60.1%; in test [4] (setting [7]), -1%; in test [4] (setting [8]) it was 93% (active); in test [4] (at 50.0 µM), 55.8%. The growth inhibition is -2% in test [5] (setting [7]); 96% (active) in test [5] (setting [8]); 61.5% in test [5] (at 50.0 µM); -6% in test [6] (setting [7]); 96% (active) in test [6] (setting [8]); 63.7% in test [6] (at 50.0 µM).
As for `c1ccc(-c2ccc(-c3ccc(C4=NCCN4)cc3)o2)cc1`, the growth inhibition is 13% in test [1] (setting [7]); 91% (active) in test [1] (setting [8]); 95.7% (active) in test [1] (at 50.0 µM); 16% in test [2] (setting [7]); 79% (active) in test [2] (setting [8]); 95% (active) in test [2] (at 50.0 µM). Moreover, the growth inhibition in test [3] (setting [7]) was -1%; in test [3] (setting [8]), 51%; in test [3] (at 50.0 µM), 96.8% (active); in test [4] (setting [7]), -21%; in test [4] (setting [8]), 70% (active); in test [4] (at 50.0 µM), 89% (active). Further, the growth inhibition in test [5] (setting [7]) is 4%; in test [5] (setting [8]) it was 86% (active); in test [5] (at 50.0 µM), 95.8% (active); in test [6] (setting [7]), 3%; in test [6] (setting [8]) it was 95% (active); in test [6] (at 50.0 µM), 97.5% (active).
Take `O=C(COc1ccc(Br)cc1Br)N1N=C(c2ccc([N+](=O)[O-])o2)CC1(O)c1ccccc1` (stereo not given): the growth inhibition in test [1] (setting [7]) was 23%; in test [1] (setting [8]), 23%; in test [1] (at 50.0 µM), 19.4%; in test [2] (setting [7]), 6%; in test [2] (setting [8]), 6%; in test [2] (at 50.0 µM), 71.2% (active). The growth inhibition in test [3] (setting [7]) is 12%; in test [3] (setting [8]) it was 12%; in test [3] (at 50.0 µM), 70.7% (active); in test [4] (setting [7]), 0%; in test [4] (setting [8]), 0%; in test [4] (at 50.0 µM) it was 76.2% (active). Besides, the growth inhibition in test [5] (setting [7]) was 7%; in test [5] (setting [8]) it was 7%; in test [5] (at 50.0 µM), 59.6%; in test [6] (setting [7]) it was 22%; in test [6] (setting [8]), 22%; in test [6] (at 50.0 µM) it was 58.8%.
As for `CCc1ccc(CC(=O)O)c2ccc3c(C)ccc(C)c3c12`, the growth inhibition is 15% in test [1] (setting [7]); 96% (active) in test [1] (setting [8]); 98.9% (active) in test [1] (at 50.0 µM); 14% in test [2] (setting [7]); 98% (active) in test [2] (setting [8]); 95.8% (active) in test [2] (at 50.0 µM). Also, the growth inhibition in test [3] (setting [7]) was 14%; in test [3] (setting [8]), 97% (active); in test [3] (at 50.0 µM) it was 98.6% (active); in test [4] (setting [7]), 19%; in test [4] (setting [8]), 93% (active); in test [4] (at 50.0 µM), 95.8% (active). For the same compound, the growth inhibition in test [5] (setting [7]) was 11%; in test [5] (setting [8]), 51%; in test [5] (at 50.0 µM) it was 63.5%; in test [6] (setting [7]), 8%; in test [6] (setting [8]), 96% (active); in test [6] (at 50.0 µM) it was 94.4% (active).
With `COc1nc2nc(SC(CC(=O)O)C(=O)c3ccc(Cl)cc3)[nH]c2c2ccccc12` (stereo not given), the growth inhibition was 1% in test [1] (setting [7]); 7% in test [1] (setting [8]); 10.1% in test [1] (at 50.0 µM); 0% in test [2] (setting [7]); 1% in test [2] (setting [8]); 7.45% in test [2] (at 50.0 µM). Moreover, the growth inhibition in test [3] (setting [7]) was 2%; in test [3] (setting [8]) it was -18%; in test [3] (at 50.0 µM), -3.85%; in test [4] (setting [7]), 2%; in test [4] (setting [8]) it was -15%; in test [4] (at 50.0 µM), -12.1%. Further, the growth inhibition in test [5] (setting [7]) was -2%; in test [5] (setting [8]), -1%; in test [5] (at 50.0 µM), -5.45%; in test [6] (setting [7]), -1%; in test [6] (at 50.0 µM), 32.9%.
On to `O=C1c2sccc2-c2cccc3cccc1c23` (tested in a mixture with another compound), for which the growth inhibition in test [1] (setting [7]) is 87% (active); in test [1] (setting [8]) it was 98% (active); in test [1] (at 50.0 µM), 97.2% (active); in test [2] (setting [7]), 63%; in test [2] (setting [8]), 99% (active); in test [2] (at 50.0 µM), 98% (active). In addition, the growth inhibition was 59% in test [3] (setting [7]); 99% (active) in test [3] (setting [8]); 96.2% (active) in test [3] (at 50.0 µM); 20% in test [4] (setting [7]); 96% (active) in test [4] (setting [8]); 82.5% (active) in test [4] (at 50.0 µM). The growth inhibition in test [5] (setting [7]) was 29%; in test [5] (setting [8]), 98% (active); in test [5] (at 50.0 µM), 83.2% (active).
Take `O=C(O)/C(=C/c1ccccc1)c1ccccc1.[Ag]`: the growth inhibition in test [1] (setting [7]) is 99% (active); in test [1] (setting [8]) it was 99% (active); in test [1] (at 50.0 µM), 99.4% (active); in test [2] (setting [7]), 100% (active); in test [2] (setting [8]) it was 99% (active); in test [2] (at 50.0 µM), 94.5% (active). For the same compound, the growth inhibition is 100% (active) in test [3] (setting [7]); 100% (active) in test [3] (setting [8]); 99.3% (active) in test [3] (at 50.0 µM); -14% in test [4] (setting [7]); 99% (active) in test [4] (setting [8]); 78.8% (active) in test [4] (at 50.0 µM). The growth inhibition was 100% (active) in test [5] (setting [7]); 98% (active) in test [5] (setting [8]); 93.7% (active) in test [5] (at 50.0 µM); 99% (active) in test [6] (setting [7]); 99% (active) in test [6] (setting [8]); 99.4% (active) in test [6] (at 50.0 µM).
Regarding `N#CCc1nc(Cl)cc(Cl)n1`, the growth inhibition in test [1] (setting [7]) was 2%; in test [1] (setting [8]), 29%; in test [1] (at 50.0 µM), 31.9%; in test [2] (setting [7]), 12%; in test [2] (setting [8]) it was 59%; in test [2] (at 50.0 µM), 81.6% (active). For the same compound, the growth inhibition in test [3] (setting [7]) is 2%; in test [3] (setting [8]), 24%; in test [3] (at 50.0 µM) it was 19.8%; in test [4] (setting [7]), 4%; in test [4] (setting [8]) it was 12%; in test [4] (at 50.0 µM), 9.7%. Further, the growth inhibition is -4% in test [5] (setting [7]), 2% in test [5] (setting [8]) and 5.05% in test [5] (at 50.0 µM).
Take `CC(C)(C)NC(=S)N/N=C/c1cc(Cl)cc(Cl)c1O`: the growth inhibition in test [1] (setting [7]) is 65%; in test [1] (setting [8]) it was 72% (active); in test [1] (at 50.0 µM), 77.1% (active); in test [2] (setting [7]) it was 64%; in test [2] (setting [8]) it was 84% (active); in test [2] (at 50.0 µM), 90% (active). Also, the growth inhibition in test [3] (setting [7]) was 97% (active); in test [3] (setting [8]), 99% (active); in test [3] (at 50.0 µM), 90.4% (active); in test [4] (setting [7]), 88% (active); in test [4] (setting [8]), 93% (active); in test [4] (at 50.0 µM) it was 82.7% (active). For the same compound, the growth inhibition in test [5] (setting [7]) was 97% (active); in test [5] (setting [8]), 98% (active); in test [5] (at 50.0 µM), 84.7% (active); in test [6] (setting [7]), 74% (active); in test [6] (setting [8]), 87% (active); in test [6] (at 50.0 µM), 80.7% (active).
